# PubChem BioAssay AID1159580 (chemical genetic matrix, 2015)
# In all, about 5,500 compounds went through this assay and about 2,000 (36%) were called active. Inconclusive results (about 18%) are left out. Some of the results follow. A number with no mark means an inactive call. No stated cut-off is given here; in the data, active means normalized growth mostly below about 0.91 (no sharp cut-off); inconclusive means no clear call, values can overlap the other calls; inactive means mostly above about 0.92.
# Assay: chemical genetic growth profiling, strain panel (AID 1159580);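 further: tested at 20 µM; growth read once vehicle control cultures reached saturation at 30 °C; 1 = growth at the plate median or of vehicle wells; lower values mean less growth of the strain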
# Details: growth OD
smiles,measurement,setting,value
COC(=O)C(N)CS (configuration not stated),normalized growth,"S. cerevisiae deletion strains, locus YJR075W, strain HOC1, hits give low values",0.977
same,normalized growth,"S. cerevisiae deletion strains, locus YKL009W, strain mrt4, hits give low values",1.02
same,normalized growth,"S. cerevisiae deletion strains, locus YKL068W, hits give low values",0.99
same,normalized growth,"S. cerevisiae deletion strains, locus YKL085W, strain MDH1 (second series), hits give low values",0.992
same,normalized growth,"S. cerevisiae deletion strains, locus YKL085W, strain MDH1, hits give low values",0.992
same,normalized growth,"S. cerevisiae deletion strains, locus YKL160W, strain elf1, hits give low values",1.02
same,normalized growth,"S. cerevisiae deletion strains, locus YKL190W, strain CNB1, hits give low values",0.998
same,normalized growth,"S. cerevisiae deletion strains, locus YKR001C, strain vps1, hits give low values",0.924
same,normalized growth,"S. cerevisiae deletion strains, locus YKR026C, strain gcn3, hits give low values",0.985
same,normalized growth,"S. cerevisiae deletion strains, locus YKR091W, strain srl3, hits give low values",0.99
same,normalized growth,"S. cerevisiae deletion strains, locus YLL001W, strain dnm1, hits give low values",0.948
same,normalized growth,"S. cerevisiae deletion strains, locus YLL026W, hits give low values",0.978
same,normalized growth,"S. cerevisiae deletion strains, locus YLL041C, strain sdh2, hits give low values",0.985
same,normalized growth,"S. cerevisiae deletion strains, locus YLR027C, strain aat2, hits give low values",0.988
same,normalized growth,"S. cerevisiae deletion strains, locus YLR039C, strain RIC1, hits give low values",0.897
same,normalized growth,"S. cerevisiae deletion strains, locus YLR058C, strain SHM2, hits give low values",0.99
same,normalized growth,"S. cerevisiae deletion strains, locus YLR102C, strain apc9, hits give low values",0.98
same,normalized growth,"S. cerevisiae deletion strains, locus YLR113W, strain HOG1, hits give low values",0.972
same,normalized growth,"S. cerevisiae deletion strains, locus YLR221C, strain rsa3, hits give low values",0.961
same,normalized growth,"S. cerevisiae deletion strains, locus YLR258W, strain gsy2, hits give low values",1
same,normalized growth,"S. cerevisiae deletion strains, locus YLR262C, strain YPT6 (second series), hits give low values",0.926
same,normalized growth,"S. cerevisiae deletion strains, locus YLR262C, strain YPT6, hits give low values",0.943
same,normalized growth,"S. cerevisiae deletion strains, locus YLR268W, strain sec22, hits give low values",0.871 (active)
same,normalized growth,"S. cerevisiae deletion strains, locus YLR320W, strain mms22, hits give low values",0.92
same,normalized growth,"S. cerevisiae deletion strains, locus YLR330W, strain CHS5, hits give low values",0.993
same,normalized growth,"S. cerevisiae deletion strains, locus YLR342W, strain FKS1 (second series), hits give low values",0.938
same,normalized growth,"S. cerevisiae deletion strains, locus YLR342W, strain FKS1, hits give low values",0.984
same,normalized growth,"S. cerevisiae deletion strains, locus YLR357W, strain rsc2, hits give low values",0.947
same,normalized growth,"S. cerevisiae deletion strains, locus YLR370C, strain arc18, hits give low values",0.996
same,normalized growth,"S. cerevisiae deletion strains, locus YLR371W, strain rom2, hits give low values",0.967
same,normalized growth,"S. cerevisiae deletion strains, locus YLR384C, strain iki3, hits give low values",0.992
same,normalized growth,"S. cerevisiae deletion strains, locus YLR418C, strain cdc73, hits give low values",0.888
same,normalized growth,"S. cerevisiae deletion strains, locus YML016C, strain PPZ1, hits give low values",0.989
same,normalized growth,"S. cerevisiae deletion strains, locus YML032C, strain rad52, hits give low values",0.962
same,normalized growth,"S. cerevisiae deletion strains, locus YML120C, strain ndi1, hits give low values",0.949
same,normalized growth,"S. cerevisiae deletion strains, locus YML124C, strain tub3, hits give low values",0.985
same,normalized growth,"S. cerevisiae deletion strains, locus YMR058W, strain fet3, hits give low values",0.963
same,normalized growth,"S. cerevisiae deletion strains, locus YMR078C, strain ctf18, hits give low values",0.968
same,normalized growth,"S. cerevisiae deletion strains, locus YMR125W, strain sto1, hits give low values",1.01
same,normalized growth,"S. cerevisiae deletion strains, locus YMR129W, hits give low values",1
same,normalized growth,"S. cerevisiae deletion strains, locus YMR205C, strain PFK2, hits give low values",0.957
same,normalized growth,"S. cerevisiae deletion strains, locus YMR223W, strain ubp8, hits give low values",0.965
same,normalized growth,"S. cerevisiae deletion strains, locus YMR231W, strain pep5, hits give low values",0.981
same,normalized growth,"S. cerevisiae deletion strains, locus YMR263W, strain SAP30, hits give low values",0.984
same,normalized growth,"S. cerevisiae deletion strains, locus YMR307W, strain GAS1, hits give low values",1
same,normalized growth,"S. cerevisiae deletion strains, locus YNL067W, strain RPL9B, hits give low values",0.968
same,normalized growth,"S. cerevisiae deletion strains, locus YNL071W, strain lat1, hits give low values",0.968
same,normalized growth,"S. cerevisiae deletion strains, locus YNL128W, strain TEP1, hits give low values",0.983
same,normalized growth,"S. cerevisiae deletion strains, locus YNL153C, strain GIM3, hits give low values",0.991
same,normalized growth,"S. cerevisiae deletion strains, locus YNL183C, strain NPR1, hits give low values",1
same,normalized growth,"S. cerevisiae deletion strains, locus YNL209W, strain ssb2, hits give low values",1.01
same,normalized growth,"S. cerevisiae deletion strains, locus YNL233W, strain BNI4, hits give low values",0.955
same,normalized growth,"S. cerevisiae deletion strains, locus YNL248C, strain rpa49, hits give low values",0.984
same,normalized growth,"S. cerevisiae deletion strains, locus YNL250W, strain rad50, hits give low values",0.98
same,normalized growth,"S. cerevisiae deletion strains, locus YNL271C, strain bni1, hits give low values",0.98
same,normalized growth,"S. cerevisiae deletion strains, locus YNL298W, strain CLA4, hits give low values",0.991
same,normalized growth,"S. cerevisiae deletion strains, locus YNL307C, strain MCK1, hits give low values",0.797 (active)
same,normalized growth,"S. cerevisiae deletion strains, locus YNL322C, strain KRE1 (second series), hits give low values",1
same,normalized growth,"S. cerevisiae deletion strains, locus YNL322C, strain KRE1, hits give low values",1
same,normalized growth,"S. cerevisiae deletion strains, locus YNR049C, strain mso1, hits give low values",0.986
same,normalized growth,"S. cerevisiae deletion strains, locus YNR052C, strain pop2, hits give low values",0.973
same,normalized growth,"S. cerevisiae deletion strains, locus YOL006C, strain TOP1, hits give low values",0.896
same,normalized growth,"S. cerevisiae deletion strains, locus YOL012C, strain htz1",1.21
same,normalized growth,"S. cerevisiae deletion strains, locus YOL147C, strain pex11, hits give low values",0.984
same,normalized growth,"S. cerevisiae deletion strains, locus YOR001W, strain rrp6, hits give low values",0.929
same,normalized growth,"S. cerevisiae deletion strains, locus YOR061W, strain CKA2, hits give low values",0.989
same,normalized growth,"S. cerevisiae deletion strains, locus YOR069W, strain VPS5, hits give low values",0.991
same,normalized growth,"S. cerevisiae deletion strains, locus YOR070C, strain gyp1, hits give low values",0.999
same,normalized growth,"S. cerevisiae deletion strains, locus YOR080W, strain dia2, hits give low values",0.979
same,normalized growth,"S. cerevisiae deletion strains, locus YOR083W, strain WHI5, hits give low values",0.988
same,normalized growth,"S. cerevisiae deletion strains, locus YOR106W, strain vam3, hits give low values",0.949
same,normalized growth,"S. cerevisiae deletion strains, locus YOR136W, strain idh2, hits give low values",0.978
same,normalized growth,"S. cerevisiae deletion strains, locus YOR144C, strain elg1, hits give low values",0.979
same,normalized growth,"S. cerevisiae deletion strains, locus YOR184W, strain ser1, hits give low values",0.911
same,normalized growth,"S. cerevisiae deletion strains, locus YOR231W, strain MKK1, hits give low values",1
same,normalized growth,"S. cerevisiae deletion strains, locus YOR265W, strain rbl2, hits give low values",0.992
same,normalized growth,"S. cerevisiae deletion strains, locus YOR270C, strain vph1, hits give low values",0.805
same,normalized growth,"S. cerevisiae deletion strains, locus YOR290C, strain snf2, hits give low values",1.02
same,normalized growth,"S. cerevisiae deletion strains, locus YOR316C, strain cot1, hits give low values",0.987
same,normalized growth,"S. cerevisiae deletion strains, locus YPL051W, strain arl3, hits give low values",1.01
same,normalized growth,"S. cerevisiae deletion strains, locus YPL055C, strain LGE1, hits give low values",0.993
same,normalized growth,"S. cerevisiae deletion strains, locus YPL078C, strain atp4, hits give low values",1.01
same,normalized growth,"S. cerevisiae deletion strains, locus YPL106C, strain sse1, hits give low values",1.03
same,normalized growth,"S. cerevisiae deletion strains, locus YPL240C, strain hsp82, hits give low values",0.987
same,normalized growth,"S. cerevisiae deletion strains, locus YPL241C, strain CIN2, hits give low values",0.996
same,normalized growth,"S. cerevisiae deletion strains, locus YPL256C, strain CLN2, hits give low values",1.05
same,normalized growth,"S. cerevisiae deletion strains, locus YPR119W, strain clb2, hits give low values",0.977
same,normalized growth,"S. cerevisiae deletion strains, locus YPR141C, strain kar3, hits give low values",0.979
same,normalized growth,"S. cerevisiae deletion strains, locus YPR163C, strain tif3, hits give low values",0.887 (active)
same,normalized growth,"S. cerevisiae deletion strains, locus YPR167C, strain met16, hits give low values",0.98
same,normalized growth,"S. cerevisiae deletion strains, strain wtn01, hits give low values",0.967
same,normalized growth,"S. cerevisiae strains, strain wild type, hits give low values",0.983
